From PubChem BioAssay AID588689 (Southern Research Specialized Biocontainment Screening …, 2011)
About 1,000 (0.29%) of roughly 340,000 compounds were called active. Rule as the data show it: inconclusive = inhibition above about 29% without an active follow-up result; inactive = below that. The list is a sample of the results. Results with a measured potency or affinity are listed apart.

Biological target: Genome polyprotein (Dengue virus type 2 (strain 16681-PDK53)) (UniProt P29991)
Experiment: flavivirus cap methylation enzyme inhibition – biochemical, confirmation dose response, primary screen (AID 588689)
Conditions: Dengue-2 NS5 methyltransferase capping enzyme assay, at 25 µM, stronger effect = higher value

Sequence of Genome polyprotein (Dengue virus type 2 (strain 16681-PDK53)) (P29991 whole entry, looked up): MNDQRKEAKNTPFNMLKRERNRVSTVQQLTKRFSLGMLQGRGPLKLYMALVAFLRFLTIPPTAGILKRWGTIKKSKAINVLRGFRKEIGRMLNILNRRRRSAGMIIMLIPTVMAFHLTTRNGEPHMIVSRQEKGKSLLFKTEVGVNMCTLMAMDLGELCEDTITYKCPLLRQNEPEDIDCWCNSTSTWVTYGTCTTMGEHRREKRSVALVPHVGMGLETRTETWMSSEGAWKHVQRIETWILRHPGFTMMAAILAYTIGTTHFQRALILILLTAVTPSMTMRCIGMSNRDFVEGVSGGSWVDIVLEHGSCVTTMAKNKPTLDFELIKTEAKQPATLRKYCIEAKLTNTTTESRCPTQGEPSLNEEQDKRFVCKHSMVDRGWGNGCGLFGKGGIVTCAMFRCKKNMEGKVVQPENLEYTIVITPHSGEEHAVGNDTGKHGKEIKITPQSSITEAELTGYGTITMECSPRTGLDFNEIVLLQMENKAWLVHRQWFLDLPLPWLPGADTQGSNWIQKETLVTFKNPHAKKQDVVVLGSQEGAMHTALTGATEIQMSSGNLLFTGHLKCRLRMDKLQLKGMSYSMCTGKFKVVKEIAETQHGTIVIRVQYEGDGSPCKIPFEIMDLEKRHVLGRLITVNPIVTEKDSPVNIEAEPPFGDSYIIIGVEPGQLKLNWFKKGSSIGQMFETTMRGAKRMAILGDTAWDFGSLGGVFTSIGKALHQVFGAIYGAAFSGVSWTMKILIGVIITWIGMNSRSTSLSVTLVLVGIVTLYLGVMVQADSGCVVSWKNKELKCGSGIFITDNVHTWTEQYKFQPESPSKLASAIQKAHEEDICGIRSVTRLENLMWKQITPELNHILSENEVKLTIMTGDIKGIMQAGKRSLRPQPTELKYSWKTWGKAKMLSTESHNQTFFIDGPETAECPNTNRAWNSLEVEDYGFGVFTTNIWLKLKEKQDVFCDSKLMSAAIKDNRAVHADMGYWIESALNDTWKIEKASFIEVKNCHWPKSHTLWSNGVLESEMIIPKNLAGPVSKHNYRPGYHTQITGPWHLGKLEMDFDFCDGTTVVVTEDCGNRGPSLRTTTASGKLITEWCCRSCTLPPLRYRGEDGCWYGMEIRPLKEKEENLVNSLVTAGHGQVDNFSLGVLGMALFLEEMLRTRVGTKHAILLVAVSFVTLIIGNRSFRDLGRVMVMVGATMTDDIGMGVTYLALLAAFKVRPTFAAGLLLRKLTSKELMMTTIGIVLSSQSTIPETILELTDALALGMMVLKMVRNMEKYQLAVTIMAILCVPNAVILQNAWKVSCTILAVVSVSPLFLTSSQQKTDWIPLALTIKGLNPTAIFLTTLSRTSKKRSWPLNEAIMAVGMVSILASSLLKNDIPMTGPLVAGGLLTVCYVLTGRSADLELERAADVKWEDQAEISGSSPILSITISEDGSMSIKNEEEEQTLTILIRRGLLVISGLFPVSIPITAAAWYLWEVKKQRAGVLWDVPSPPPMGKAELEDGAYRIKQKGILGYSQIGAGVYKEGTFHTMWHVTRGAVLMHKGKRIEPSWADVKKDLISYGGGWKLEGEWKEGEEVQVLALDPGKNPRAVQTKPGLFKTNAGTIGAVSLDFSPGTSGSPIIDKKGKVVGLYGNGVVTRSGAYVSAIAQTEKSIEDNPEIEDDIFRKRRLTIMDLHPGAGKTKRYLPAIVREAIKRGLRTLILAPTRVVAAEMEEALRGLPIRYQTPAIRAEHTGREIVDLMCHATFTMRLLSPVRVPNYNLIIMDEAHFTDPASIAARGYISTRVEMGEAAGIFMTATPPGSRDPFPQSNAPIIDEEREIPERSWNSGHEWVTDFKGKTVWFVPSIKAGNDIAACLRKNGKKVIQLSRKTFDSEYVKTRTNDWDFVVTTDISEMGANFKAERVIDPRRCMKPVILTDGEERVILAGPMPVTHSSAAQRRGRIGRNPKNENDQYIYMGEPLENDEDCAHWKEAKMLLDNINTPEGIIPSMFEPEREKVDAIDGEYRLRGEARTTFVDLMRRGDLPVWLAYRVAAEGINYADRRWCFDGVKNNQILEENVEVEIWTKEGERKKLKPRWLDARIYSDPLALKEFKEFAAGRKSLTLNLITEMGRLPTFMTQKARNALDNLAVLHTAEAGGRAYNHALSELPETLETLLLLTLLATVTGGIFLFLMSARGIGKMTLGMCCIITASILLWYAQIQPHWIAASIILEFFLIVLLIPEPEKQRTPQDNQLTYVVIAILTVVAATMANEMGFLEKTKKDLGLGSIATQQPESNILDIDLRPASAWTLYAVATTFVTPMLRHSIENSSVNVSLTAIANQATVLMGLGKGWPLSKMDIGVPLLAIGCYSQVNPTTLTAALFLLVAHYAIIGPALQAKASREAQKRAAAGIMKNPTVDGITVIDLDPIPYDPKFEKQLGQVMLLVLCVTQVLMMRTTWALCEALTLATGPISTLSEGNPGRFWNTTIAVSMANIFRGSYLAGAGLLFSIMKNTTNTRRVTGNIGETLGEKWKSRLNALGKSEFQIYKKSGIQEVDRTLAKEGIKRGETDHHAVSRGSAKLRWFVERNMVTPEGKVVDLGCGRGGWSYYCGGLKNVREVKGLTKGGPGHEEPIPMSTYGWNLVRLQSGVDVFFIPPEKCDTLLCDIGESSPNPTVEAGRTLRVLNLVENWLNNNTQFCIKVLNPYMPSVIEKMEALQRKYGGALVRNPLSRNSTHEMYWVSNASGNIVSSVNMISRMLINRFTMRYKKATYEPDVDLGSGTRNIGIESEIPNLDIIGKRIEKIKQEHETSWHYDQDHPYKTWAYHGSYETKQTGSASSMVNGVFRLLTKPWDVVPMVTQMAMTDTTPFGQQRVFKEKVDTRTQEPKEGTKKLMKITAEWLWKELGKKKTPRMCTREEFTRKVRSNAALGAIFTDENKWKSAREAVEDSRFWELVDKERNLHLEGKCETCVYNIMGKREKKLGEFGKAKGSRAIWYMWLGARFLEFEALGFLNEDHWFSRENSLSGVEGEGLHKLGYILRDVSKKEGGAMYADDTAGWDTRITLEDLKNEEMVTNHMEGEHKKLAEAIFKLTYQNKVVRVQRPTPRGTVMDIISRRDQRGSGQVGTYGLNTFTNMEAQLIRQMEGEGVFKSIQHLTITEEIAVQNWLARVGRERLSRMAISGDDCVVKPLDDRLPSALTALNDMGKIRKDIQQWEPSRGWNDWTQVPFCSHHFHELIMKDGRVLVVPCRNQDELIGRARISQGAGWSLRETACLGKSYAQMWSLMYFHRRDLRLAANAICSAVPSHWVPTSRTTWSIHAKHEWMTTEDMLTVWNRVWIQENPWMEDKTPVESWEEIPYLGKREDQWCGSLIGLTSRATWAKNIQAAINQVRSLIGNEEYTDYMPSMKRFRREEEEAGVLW

SMILES | inhibition | inhibition (measured here: pilot screen replicate inhibition) [%]
O=C(c1cccc(S(=O)(=O)N2CCN(c3ccc(F)cc3)CC2)c1)N1CCCC1 | -6.98% (inactive) | –
CCc1nc2sc(C)c(C)c2c(=O)n1CCO | -0.54% (inactive) | –
O=C(Oc1ccc(NC2=C(Cl)C(=O)c3ccccc3C2=O)cc1)c1ccc([N+](=O)[O-])cc1 | 11.5% (inactive) | –
N/C(=N\S(=O)(=O)c1ccccc1)c1ccc([N+](=O)[O-])cc1 | -9.13% (inactive) | –
CC(=O)c1cc2c(cc1F)C(C)(C)CCC2(C)C | 5.57% (inactive) | –
COc1c2occc2c(OC)c2c(=O)cc(C)oc12 | -2.99% (inactive) | –
COc1c2ccoc2cc2oc(C)cc(=O)c12 | -4.89% (inactive) | –
Cc1ccc(CC2SC(N)=NC2=O)cc1 (centres undefined) | 0% (inactive) | –
CC(C)(C)NC(=O)NC(=O)CN1CCN(c2ccc(O)cc2)CC1 | 1.52% (inactive) | –
Cc1cc(N)n(-c2ccc(Cl)cc2)n1 | -6.66% (inactive) | –
Cn1c2nc(=O)[nH]c(=O)c-2cc2ccccc21 | -2.42% (inactive) | –
Cc1cccc(-n2cnc3cc([N+](=O)[O-])ccc32)c1 | 0% (inactive) | –
Cc1ccc(-n2cc3ccc([N+](=O)[O-])cc3n2)cc1 | -5.66% (inactive) | –
Cc1cccc(-n2cc(-c3ccc([N+](=O)[O-])cc3)[nH]c2=S)c1 | -5.13% (inactive) | –
Cc1ccc(-n2c3nc(=O)[nH]c(=O)c-3cc3c(C)nn(-c4ccccc4)c32)c(C)c1 | 4.54% (inactive) | –
Cc1ccc(-n2c(C)nn(Cc3ccc([N+](=O)[O-])cc3)c2=O)cc1 | -7.53% (inactive) | –
Cc1ccc(S(=O)(=O)n2cnc3cc([N+](=O)[O-])ccc32)cc1C | 0.8% (inactive) | –
Cc1ccc(C)c(-n2c3nc(=O)n(C)c(=O)c-3cc3ccccc32)c1 | 0% (inactive) | –
O=S(=O)(c1ccc(Cl)cc1)N1CCN(CCc2ccncc2)CC1 | -1.66% (inactive) | –
Cc1cccc(C(C)C)c1NC(=O)COC(=O)CNS(=O)(=O)c1ccccc1 | 0% (inactive) | –

SMILES | inhibition | inhibition (measured here: pilot screen replicate inhibition) [%]
O=C1NC2=C(C(=O)CCC2)C(c2ccc3ncccc3c2)N1 (centres undefined) | 0% (inactive) | –
C[C@H](CO)N1C[C@H](C)[C@@H](CN(C)C(=O)Nc2cc(F)ccc2F)Oc2ncc(-c3cccc(F)c3)cc2C1=O | 0.58% (inactive) | –
O=C1C=C(c2ccc(C(=O)O)cc2)C[C@@H](c2ccc3c(c2)OCO3)C1 | 0.83% (inactive) | –
O=C(Cn1c(C(F)(F)F)nc2ccccc21)Nc1ccccc1N1CCOCC1 | 0.69% (inactive) | –
Cc1cc(-c2ccco2)n(CC(=O)NCCCc2ccccc2)n1 | -4.87% (inactive) | –
N#Cc1c(-c2ccccc2)nc(SCc2cccc(Cl)c2)[nH]c1=O | 19.5% (inactive) | –
COC(=O)c1cccc(CSc2nc(-c3ccccc3)c(C#N)c(=O)[nH]2)c1 | 11.1% (inactive) | –
O=C(CCC(=O)N1CCCC(Nc2ccccc2)C1)c1ccc(F)cc1 (centres undefined) | 2.72% (inactive) | –
COCCOC(=O)c1sc2nc[nH]c(=O)c2c1C | -12.3% (inactive) | –
Cc1ccc(S(=O)(=O)N2CCN(Cc3cccnc3)CC2)cc1 | 2.57% (inactive) | –
CC(=O)Nc1ccc(S(=O)(=O)N(C)CC(=O)OC(C)C(=O)NC2CCCCC2)cc1 (centres undefined) | -5.07% (inactive) | –
Cc1c(C(c2cccc([N+](=O)[O-])c2O)c2c(C)n(C)n(-c3ccccc3)c2=O)c(=O)n(-c2ccccc2)n1C | -5.62% (inactive) | –
Cc1[nH][nH]c(=O)c1C(c1ccccc1[N+](=O)[O-])C(C#N)C#N (centres undefined) | -2.95% (inactive) | –
COc1ccccc1N=Nc1c(C)[nH]n(-c2ccccc2)c1=O | 1.98% (inactive) | -4.55
Cc1[nH]n(-c2ccccc2)c(=O)c1C(C[N+](=O)[O-])c1ccccc1Cl (centres undefined) | -8.87% (inactive) | –
COc1cccc(C(C[N+](=O)[O-])c2c(C)[nH]n(-c3ccccc3)c2=O)c1 (centres undefined) | 8.91% (inactive) | –
Cc1[nH][nH]c(=O)c1[C@@H](c1ccccc1[N+](=O)[O-])C(C#N)C#N | 14.4% (inactive) | –
S=C(Nc1ccccc1Cl)NC1CCCCCC1 | -2.33% (inactive) | –
Cc1nnc(SCC(=O)Nc2nsc(-c3ccc(Cl)cc3)n2)s1 | 2.61% (inactive) | –
CCOc1ccc(S(=O)(=O)N2CCN(S(=O)(=O)c3ccc(C(C)=O)cc3)CC2)cc1 | -2.49% (inactive) | –

SMILES | inhibition | inhibition (measured here: pilot screen replicate inhibition) [%]
CC1CN(CCc2ccccc2)C(C)C/C1=N/O (centres undefined) | -3.09% (inactive) | –
Cc1c(Cl)cccc1NC(=S)N(Cc1cccnc1)Cc1ccccc1Cl | -4.52% (inactive) | –
O=C(NCCS(=O)(=O)NCc1cccs1)c1ccccc1 | 0% (inactive) | –
COc1ccc(C(=O)c2ccccc2C(=O)c2ccccc2)cc1 | -0.81% (inactive) | –
Cc1cc(/C=C2/C(=O)NN(c3ccccc3)C2=O)c(C)n1-c1ccc(O)cc1 | 5.82% (inactive) | –
COC(=O)C1=C(C)NC(=O)/C1=C\c1cc(C)n(-c2ccccc2F)c1C | 5.5% (inactive) | –
Cc1cc(/C=C2/C(=O)NN(c3ccccc3)C2=O)c(C)n1-c1cccc(O)c1 | 6.37% (inactive) | –
COC(=O)C1=C(C)NC(=O)/C1=C\c1cc(C)n(-c2ccccc2)c1C | 5.15% (inactive) | –
Cc1nc(SCC(=O)N2CC(=O)Nc3ccccc32)nc(C)c1C | 2.34% (inactive) | –
Cc1ccc(CS(=O)Cc2ccc(C(=O)NCc3ccc4c(c3)OCO4)o2)cc1 (centres undefined) | -13.8% (inactive) | –
CC1CC(C)CN(S(=O)(=O)c2cccc(C(=O)N3CCN(c4ccc(F)cc4)CC3)c2)C1 (centres undefined) | -0.73% (inactive) | –
CC(C)NC(=O)C1CCN(C(=O)N(C)C)CC1 | 0.71% (inactive) | –
O=C(O)c1ccc(NC(=S)NC(=O)c2ccc(-c3ccc(Br)cc3)o2)cc1 | -8.03% (inactive) | –
Cc1c(NC(=S)NC(=O)c2ccc(-c3ccc(Cl)cc3)o2)cccc1C(=O)O | 8.19% (inactive) | –
O=Nc1c(-c2ccccc2)n(O)[n+]([O-])c1-c1ccccc1 | -16.7% (inactive) | –
COc1cccc(CN2CC(C(=O)NCCN3CCOC3=O)CCC2=O)c1 (centres undefined) | -9.76% (inactive) | –
COC(=O)C1=CN(c2ccc(OC)cc2)C=C(C(=O)OC)C1c1ccc([N+](=O)[O-])cc1 | -9.75% (inactive) | –
Cc1ccc(Cn2nnc(C(=O)Nc3cccc(C)c3C)c2N)cc1 | -0.68% (inactive) | –
